Compounds with a hit are over-represented: about 2.4% of the library has one in this group of screens.
FEN1 inh – blocks human flap endonuclease 1; P39748; Recombinant FEN1 flap cleavage, fluorescence, 15 min; Potency, µM (doses to about 114 µM), without a hit: at the top dose activity change, negative = inhibition, hits mostly inhibitors; 0.35% of 390,000 active; AID 588795; further: on the % scale 0 is the no-effect control and ±100 the full control effect; nearly all actives have a fitted effect of over 65% in size
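Quantitative HTS format: each compound was titrated, incubated with 10 nM nuclease for 15 min at room temperature, then challenged with flap substrate at 50 nM final. Signal change over 15 min gave concentration–effect curves.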
Pol kappa inh-1 – inhibitors of human DNA polymerase kappa; Q9UBT6; 0.53% of 400,000 active; purified Pol kappa, fluorescent DNA synthesis assay, 10 min; Potency, µM (highest dose often 107 µM), for the others: top-dose activity, negative = inhibition, actives largely listed as inhibitors; AID 588579; further: on the % scale 0 is the no-effect control and ±100 the full control effect
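Fluorescent qHTS in 1536-well format: enzyme (10 nM) and compound sat 15 min at room temperature before 50 nM substrate (final) was added. Signal taken at 0 and 10 min; no-enzyme buffer wells were negative controls.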
POLI inh – DNA polymerase iota (human) inhibition. Pol iota fluorescent replication assay, 10 min. Potency, µM (top dose mostly 115 µM), for inactives: at the highest dose activity, negative = inhibition, actives largely listed as inhibitors. 1% of 390,000 active. AID 588590
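Fluorescent replication assay read twice, at 0 min and 10 min after adding 50 nM (final) substrate. Enzyme (10 nM) and compounds were first incubated 15 min at room temperature; enzyme-free buffer wells were negative controls.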
WRN inhibitor – blocks human WRN helicase. Q14191. WRN helicase unwinding, fluorescent forked duplex, kinetic. Potency, µM (top dose mostly 114 µM), for the others: at the highest dose activity change, negative = inhibition, hits mostly inhibitors. 0.46% of 360,000 active. AID 651768; further: on the % scale 0 is the no-effect control and ±100 the full control effect; nearly all actives have a fitted effect of over 55% in size
Target sequence (Q14191 whole entry, looked up): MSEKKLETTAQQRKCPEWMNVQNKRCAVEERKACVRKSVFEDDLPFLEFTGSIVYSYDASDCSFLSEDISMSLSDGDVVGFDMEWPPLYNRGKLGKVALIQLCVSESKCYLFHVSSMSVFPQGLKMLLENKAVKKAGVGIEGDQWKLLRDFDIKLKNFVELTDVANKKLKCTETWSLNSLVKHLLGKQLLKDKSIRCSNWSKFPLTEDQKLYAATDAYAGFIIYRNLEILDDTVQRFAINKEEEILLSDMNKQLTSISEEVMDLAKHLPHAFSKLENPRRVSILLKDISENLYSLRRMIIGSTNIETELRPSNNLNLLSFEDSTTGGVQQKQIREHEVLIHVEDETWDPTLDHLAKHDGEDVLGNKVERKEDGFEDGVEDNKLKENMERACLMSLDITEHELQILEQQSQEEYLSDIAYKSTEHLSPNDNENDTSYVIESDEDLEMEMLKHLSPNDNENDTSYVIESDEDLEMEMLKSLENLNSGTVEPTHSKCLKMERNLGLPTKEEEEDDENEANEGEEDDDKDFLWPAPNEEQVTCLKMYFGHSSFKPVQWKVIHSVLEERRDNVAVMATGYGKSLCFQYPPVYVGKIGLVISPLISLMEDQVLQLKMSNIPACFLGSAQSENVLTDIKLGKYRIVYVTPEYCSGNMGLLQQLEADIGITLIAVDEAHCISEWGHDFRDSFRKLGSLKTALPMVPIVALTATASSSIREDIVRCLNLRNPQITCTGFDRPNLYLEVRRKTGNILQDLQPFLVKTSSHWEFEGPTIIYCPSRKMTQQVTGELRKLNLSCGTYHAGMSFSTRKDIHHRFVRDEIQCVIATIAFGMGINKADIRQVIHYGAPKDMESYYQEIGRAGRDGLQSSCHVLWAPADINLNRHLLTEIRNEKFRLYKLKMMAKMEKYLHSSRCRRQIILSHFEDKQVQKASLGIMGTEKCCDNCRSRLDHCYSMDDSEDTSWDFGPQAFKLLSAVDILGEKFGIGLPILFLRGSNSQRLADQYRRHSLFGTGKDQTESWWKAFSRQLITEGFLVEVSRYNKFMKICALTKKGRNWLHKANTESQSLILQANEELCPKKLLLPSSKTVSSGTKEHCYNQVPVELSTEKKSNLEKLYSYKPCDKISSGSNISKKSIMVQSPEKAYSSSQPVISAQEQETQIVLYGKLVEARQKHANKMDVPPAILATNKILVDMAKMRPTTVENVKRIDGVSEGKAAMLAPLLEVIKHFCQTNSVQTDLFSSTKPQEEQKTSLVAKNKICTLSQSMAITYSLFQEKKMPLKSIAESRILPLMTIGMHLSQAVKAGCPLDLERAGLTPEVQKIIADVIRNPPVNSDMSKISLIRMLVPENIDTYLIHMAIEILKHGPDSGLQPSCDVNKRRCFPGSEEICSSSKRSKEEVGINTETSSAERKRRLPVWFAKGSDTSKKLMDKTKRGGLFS
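WRN at 20 nM final preincubated with compound 15 min at room temperature; reaction started with 100 nM fluorophore/quencher forked duplex oligonucleotide and 2 mM ATP final. Unwinding followed kinetically by red fluorescence (ex 525, em 598 nm).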
Pol beta inh – inhibitors of human DNA polymerase beta. AID 485314. P06746. 1.3% of 340,000 active. Pol beta primer extension/strand displacement, fluorescence kinetic. Potency, µM (series often up to 114 µM), inactives show at the highest dose activity change, negative = inhibition, usual class: inhibitors; further: on the % scale 0 is the no-effect control and ±100 the full control effect
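Reaction started by 50 nM substrate onto compound-treated Pol beta (10 nM, 15 min preincubation, room temperature); plates read at 0 min and 10 min. Normalized concentration-effect data fitted by four-parameter Hill equation.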
Pol eta inh-1 – inhibitors of human DNA polymerase eta | recombinant Pol eta, fluorescent DNA replication assay | Potency, µM (series often up to 114 µM), for inactives: at the top dose activity change, negative = inhibition, most hits filed as inhibitors | 1.2% of 390,000 active | AID 588591; further: on the % scale 0 is the no-effect control and ±100 the full control effect
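Pol eta (10 nM) was preincubated with compounds for 15 min at room temperature, after which fluorescent replication substrate (50 nM final) was added to start the reaction. Fluorescence was read kinetically at 0 and 10 min.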
TbPGK inh – validation of Trypanosoma brucei phosphoglycerate kinase inhibitors | AID 686980 | 79% of 500 active | shares compounds with Pol kappa inh-1 | Potency, µM (titrated, usually from 57.5 µM), without a hit: at the top dose activity change, negative = inhibition, actives largely listed as inhibitors | TbPGK coupled GAPDH assay, Kinase-Glo luminescence; further: on the % scale 0 is the no-effect control and ±100 the full control effect; nearly all actives have a fitted effect of over 65% in size
POLI cherry-pick – Human Pol iota inhibitor confirmatory assay; shares compounds with Pol kappa inh-1; Potency, µM, actives largely listed as inhibitors; Pol iota primer extension, TAMRA/BHQ fluorescence; 77% of 1,500 active; AID 720496
Pol kappa inh-2 – Pol kappa (human) inhibition, cherry-pick confirmation; 76% of 920 active; shares compounds with Pol eta inh-1; Potency, µM, usual class: inhibitors; purified Pol-kappa, fluorescent strand-displacement substrate
Pol eta inh-2 – confirmation of human DNA polymerase eta inhibitors; shares compounds with Pol eta inh-1; Pol eta primer extension, TAMRA/BHQ fluorescence, 10 min; Potency, µM, hits mostly inhibitors; 64% of 2,600 active; AID 720502
Active calls of the source: *; ? = inconclusive; . = not tested or not shown; [ ] = remark or other dose. The call rests on the fitted dose curve; in most records, active means well fitted curve in the direction sought with a large enough effect; inconclusive means small, poorly fitted or top-dose-only effect, or another doubt; inactive means no such curve, though single readings can be large; an effect the other way counts as inactive or inconclusive. Potency means the concentration at half of the fitted maximal effect.

SMILES	FEN1 inh	Pol kappa inh-1	POLI inh	WRN inhibitor	Pol beta inh	Pol eta inh-1	POLI cherry-pick	Pol eta inh-2	others
NC(=O)Cn1c(=O)n(Cc2ccco2)c(=O)c2c3c(sc21)CCCCC3	-12%	25µM*	?	?	10µM*	40µM*	?	?
C=CCOc1cccc(C2C(C(=O)c3ccco3)=C(O)C(=O)N2Cc2ccco2)c1 (centres undefined)	-11%	-13%	?	-16%	3%	?	.	?
NS(=O)(=O)c1ccc(NC(=O)C2Cc3ccccc3CN2C(=O)c2ccco2)cc1 (centres undefined)	-9%	79µM*	20µM*	?	28µM*	20µM*	?	67*
Cc1ccc(C=C2C(=O)c3ccccc3C2=O)o1	-5%	?	22µM*	?	14µM*	13µM*	47*	48*	Pol kappa inh-2=42*
CCC(=O)NCCCc1nc2ccccc2n1Cc1ccccc1F	-2%	3%	5%	-5%	4%	2%	.	.
COc1ccc(NC(=O)CN(C)CC(=O)Nc2ccccc2SC)cc1Cl	-10%	-17%	5%	-2%	17%[57.1 µM]	-16%	.	.
N=C1/C(=C/c2ccco2)C(=O)N=C2SC(CC(=O)N3CCCC3)=NN12	-34%	?	16µM*	50µM*	?	14µM*	38*	24*
CCOC(=O)c1ccc(N/N=C/c2cc(Br)cc([N+](=O)[O-])c2O)cc1	0%	1%	100%	-12%[11.6 µM]	-27%	25µM*	67*	?
O=C(Nc1ccc(S(=O)(=O)Nc2ccccn2)cc1)c1cccc(Cl)c1	-7%	-1%	171%	-10%	?	-18%	.	.
O=C(/C=C/c1ccco1)NCC1OCCc2ccccc21 (centres undefined)	?	35µM*	14µM*	56µM*	14µM*	13µM*	42*	43*
CCCNC(=O)C1(C)CCCN(C(=O)c2cc(F)cc(F)c2)C1 (centres undefined)	.	.	.	-3%	.	.	.	.
COc1ccc(/C=C2\SC(=S)N(CCC(=O)NCCCn3ccnc3)C2=O)cc1	-3%	11%	-6%	2%	-1%	-16%	.	.
Cc1ccc(-c2nn3c(C)nnc3s2)cc1NC(=O)CSc1ccc(Cl)cc1	-3%	-4%	-11%	-3%	26%	1%	.	.
O=C(COC(=O)C1CC(=O)N(Cc2ccccc2)C1)c1ccc(Br)cc1 (centres undefined)	4%	2%	11%	9%	21%	-15%	.	.
O=C(Cn1c(=O)n(Cc2ccco2)c(=O)c2c3c(sc21)CCCC3)Nc1ccccc1	7%	-8%	?	-15%	2%	-14%	.	.
N=C1S/C(=C\c2ccc(-c3ccccc3C(=O)O)o2)C(=O)N1c1ccc2c(c1)OCO2	?	79µM*	13µM*	?	25µM*	20µM*	67*	43*	Pol kappa inh-2=19*
O=C(NN1C(=O)/C(=C/C=C/c2ccco2)SC1=S)c1ccncc1	7.1µM*	3.2µM*	1.3µM*	3.2µM*	?	1.4µM*	6.7*	3.4*	TbPGK inh=3.3µM*;Pol kappa inh-2=3.8*
Cc1cccc(NC(=O)CSc2nc(C3CC3)nc3ccccc23)c1	5%	-6%	22µM*	-5%[11.6 µM]	22µM*	40µM*	67*	.
CC(=O)Nc1ccc2c(COC(=O)CC3Sc4ccccc4NC3=O)cc(=O)oc2c1 (centres undefined)	-25%	35µM*	?	?	7.9µM*	20µM*	60*	48*
CC(=O)N(C1=C(N)C(=O)c2ccccc2C1=O)C(C)C	-2%	-8%	37%	14%	39%	3%	.	.
O=C(/C=C\Nc1ccc2c(c1)OCO2)c1ccc(Cl)s1	-3%	-7%	-14%	-23%	-13%	-9%	.	.
COc1ccc(NC(=O)c2cc(-c3ccco3)nc3ccccc23)cc1	13%	-16%	?	-22%	.	-13%	.	.
O=C(NCc1cccs1)c1nc(-c2cccs2)no1	19%	1%	-2%	1%	31%	1%	.	.
O=C(/C=C/c1ccc(Cl)c(Cl)c1)NC1=NCCS1	4%	-2%	13%	4%	1%	-9%	.	.
Nc1nc(=S)c2ncn(C3OC(CO)C(O)C3O)c2[nH]1 (centres undefined)	89µM*	?	?	28µM*	0.16µM*	4µM*	34*	27*	TbPGK inh=12µM*;Pol kappa inh-2=15*
SMILES	FEN1 inh	Pol kappa inh-1	POLI inh	WRN inhibitor	Pol beta inh	Pol eta inh-1	POLI cherry-pick	Pol eta inh-2	others
CN(C(=O)C1CCCCC1)C1CCS(=O)(=O)C1 (centres undefined)	6%	-1%	-8%	-1%	.	0%	.	.
COc1ccc(NC(=O)CN(C)C(=O)c2cc(-c3ccco3)nc3ccccc23)cc1	?	45µM*	8.9µM*	63µM*	.	2.8µM*	30*	43*
CN(C)C(=O)Nc1cnc2ccccc2c1	-5%	4%	1%	11%	21%	-3%	.	.
O=[N+]([O-])c1ccc(CNc2ccc(F)cc2)s1	-2%	0%	49%	-33%	-9%	-10%	.	.
Nc1ccc(Nc2ccccc2)c(S(=O)(=O)O)c1	-1%	79µM*	11µM*	?	11µM*	16µM*	47*	38*	Pol kappa inh-2=8.4*
O=C(CSc1ccc(Cl)cc1)Nc1cccc(-c2nc3ccccc3[nH]2)c1	-12%	-29%	?	-19%	-12%	?	.	.
O=C1CCCC(O)=C1N=Nc1cccc(C(=O)O)c1	?	50µM*	14µM*	?	10µM*	10µM*	34*	27*
COc1ccc(-c2csc3ncnc(Nc4ccc(O)cc4)c23)cc1	12%	-12%	-15%	-12%	-4%	1%	.	.
Cc1ccc(NC(=O)Cn2cc(S(=O)(=O)Cc3ccc(F)cc3)c3ccccc32)cc1Cl	-12%	?	79µM*	.	25µM*	18µM*	47*	43*
Cc1cnc(C(=O)OCC(=O)Nc2ccc(Cl)cn2)cn1	-13%	2%	18%	1%	.	-7%	.	.
CC(=O)NC(c1ccc(F)c(F)c1)c1nc(-c2ccncc2)cs1 (centres undefined)	.	.	.	3%	.	.	.	.

High-throughput results deposited in PubChem BioAssay by National Center for Advancing Translational Sciences (NCATS).
